Experimental data: article PMC4336329 (PLoS ONE, 2015)
The campaign covered roughly 310,000 compounds. About 14,000 (4.5%) showed an effect of 50% or more. The effect is printed as a negative number. The list comes from a sample in which strong results are over-represented; it also holds similar structures and randomly drawn compounds.

Each compound was assayed against human ether-à-go-go-related gene (hERG) potassium channel (human, UniProt Q12809) (assay: primary screen, population patch clamp on CHO cells stably expressing hERG; higher = less effect of the substance).
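Further: peak tail current of the secondary pulse compared with the same well before compound.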

Sequence of human ether-à-go-go-related gene (hERG) potassium channel (Q12809 whole entry, looked up): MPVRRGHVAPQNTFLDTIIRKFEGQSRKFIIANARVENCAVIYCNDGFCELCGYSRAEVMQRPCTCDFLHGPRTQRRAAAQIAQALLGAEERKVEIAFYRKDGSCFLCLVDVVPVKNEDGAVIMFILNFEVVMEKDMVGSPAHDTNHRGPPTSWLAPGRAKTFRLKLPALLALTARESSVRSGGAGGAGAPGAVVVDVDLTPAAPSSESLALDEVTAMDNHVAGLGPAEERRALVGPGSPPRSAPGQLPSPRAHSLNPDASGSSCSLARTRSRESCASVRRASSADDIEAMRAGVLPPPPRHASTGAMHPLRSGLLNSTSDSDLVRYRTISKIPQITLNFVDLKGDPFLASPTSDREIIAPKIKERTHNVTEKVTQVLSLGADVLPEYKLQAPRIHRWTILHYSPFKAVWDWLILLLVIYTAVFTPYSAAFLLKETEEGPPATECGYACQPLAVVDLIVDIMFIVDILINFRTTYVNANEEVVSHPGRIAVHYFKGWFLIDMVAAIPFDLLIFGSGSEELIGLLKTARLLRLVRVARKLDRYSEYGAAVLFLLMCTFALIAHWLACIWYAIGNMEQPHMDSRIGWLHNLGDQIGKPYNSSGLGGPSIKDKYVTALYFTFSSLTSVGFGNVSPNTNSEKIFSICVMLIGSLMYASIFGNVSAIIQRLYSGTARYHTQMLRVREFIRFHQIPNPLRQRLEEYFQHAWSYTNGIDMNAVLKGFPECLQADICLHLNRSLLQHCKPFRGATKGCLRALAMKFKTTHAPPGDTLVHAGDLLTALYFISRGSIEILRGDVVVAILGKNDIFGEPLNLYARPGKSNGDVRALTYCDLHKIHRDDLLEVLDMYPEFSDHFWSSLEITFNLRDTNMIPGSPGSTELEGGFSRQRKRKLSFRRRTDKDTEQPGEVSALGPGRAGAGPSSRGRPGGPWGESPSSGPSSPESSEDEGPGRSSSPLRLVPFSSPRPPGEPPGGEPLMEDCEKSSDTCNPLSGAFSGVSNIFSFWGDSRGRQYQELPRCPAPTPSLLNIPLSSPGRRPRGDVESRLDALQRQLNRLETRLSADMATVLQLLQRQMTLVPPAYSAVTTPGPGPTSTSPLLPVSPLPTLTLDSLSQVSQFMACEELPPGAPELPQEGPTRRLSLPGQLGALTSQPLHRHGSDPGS

SMILES | hERG current change (%, negative = inhibition) at 10uM [%]
O=C(c1ccco1)N1N=C(c2cccs2)CC1c1cc([N+](=O)[O-])ccc1O (centres unmarked) | 7.51
CCOc1ccc(/C=N/NC(=O)CN2CCSCC2)cc1 | 1.7
Cc1ccc(C(=O)c2c3ccc(C(F)(F)F)cc3[n+]([O-])n2CCCC(N)=O)cc1 | -62.9
CCCOc1ccc(C(=O)NNC(=S)NC(=O)c2ccccc2)cc1 | 23.4
CC(=O)Nc1cccc(NC(=O)CSc2ccc(-c3ccco3)nn2)c1 | 0.763
CC(=O)c1cccc(OCC(O)CN2CC=C(c3ccccc3)CC2)c1.O=C(O)C(=O)O (centres unmarked) | -68.9
Cc1nc(NC(=O)CSc2cc(C)c3ccccc3n2)c(Cl)cc1Cl | 5.23
O=C(CN1C(=O)NC2(CCCCCCC2)C1=O)Nc1ccc(Br)cc1 | 5.19
CSc1ccc(S(=O)(=O)NCC(=O)OCC(=O)N2CCCC2=O)cc1[N+](=O)[O-] | -9.51
O=[N+]([O-])c1cccnc1Sc1ccc(Cl)cc1 | -11
CCCN(CC(=O)Nc1ccccc1C)C(=O)Cc1n[nH]c(=O)c2ccccc12 | -10.2
COC(=O)CCCC(=O)N1CCC(CCC(=O)NCc2ccc(F)cc2)CC1 | -24
CCOc1cccc(CN2CCC(n3nccc3NC(=O)CCCc3ccccc3)CC2)c1 | -27.5
CCOC(=O)C1=C(C)NC(=O)C(C(N)=O)C1c1ccccc1 (centres unmarked) | 5.2
O=C(CSc1nn(-c2ccc(F)cc2)c(=S)s1)N1CCN(C(=O)c2ccco2)CC1 | -75
O=C(C1CCCN(S(=O)(=O)c2cccs2)C1)N1CCC(N2CCCCC2)CC1 (centres unmarked) | -61.7
CCNc1c(NS(=O)(=O)c2ccc(OC)cc2)c(=O)oc2ccccc12 | -24.3
Fc1ccccc1C1CCN(Cc2nc(CC3CC3)no2)C1 (centres unmarked) | 2.1
CCN1C(=O)c2ccccc2S(=O)(=O)c2ccc(C(=O)NCC(OC)OC)cc21 | 6.16

SMILES | hERG current change (%, negative = inhibition) at 10uM [%]
O=C(CSC1CN(C(c2ccccc2)c2ccccc2)C1)N/N=C/c1ccccc1 | 1.64
COc1ccc(C(=O)CSc2nnc(-c3cccnc3)n2Cc2ccco2)cc1 | -42.9
O=C(c1ccc(F)cc1)N1CCCC(C(=O)N2CCCCC2)C1 (centres unmarked) | 16.5
CC(C)(CNC(=O)COc1ccccc1Cc1ccccc1)N1CCOCC1 | -55.6
CCC(C)[C@H](NC(=O)Nc1ccc(S(N)(=O)=O)cc1)C(=O)OC (some centres unmarked) | 13.1
COc1ccc(/C=N\NC(=O)c2ccc(-c3ccccc3)cc2)cc1COC(C)=O | -0.748
CCCOc1ccccc1-c1nc2c([nH]1)c(=O)[nH]c(=O)n2C | 8.5
O=C(NC1CCCCCC1)c1ccc2nc3cc(Cl)ccc3c(=O)n2c1 | 7.94
CN(C)c1nc(SCC#N)nc(N(C)C)n1 | -3.57
Fc1ccc(COc2cccc3cccnc23)cc1 | -8.3
CCOC(=O)c1sc(-c2ccccc2)cc1NC(=O)CSc1nnnn1C | -1.13
Cc1cc(NCCN2CCOCC2)n2nc(C)c(-c3ccc(Cl)cc3)c2n1 | -50.2
O=[N+]([O-])c1ccc(-c2nc(NCC3CCCO3)c3ccccc3n2)cc1 (centres unmarked) | 12.3
COc1ccc(NC(=O)NNC(=O)c2ccccc2-n2cccc2)cc1OC | 25.4
O=C(CN1CCCCCC1)NCc1ccccc1 | 10.1
O=C(CSc1nnc(-c2cccnc2)n1Cc1ccco1)N1c2ccccc2Sc2ccccc21 | -33.7
Cc1nc(-c2cccnc2)sc1C(=O)N/N=C/c1ccccc1Cl | -75.5
Cc1noc(C)c1S(=O)(=O)N1CCN(c2ccc(Cl)cc2)CC1 | -6.26
CCc1ccccc1N1C(=O)C2CC=CCC2C1=O (centres unmarked) | -6.41

SMILES | hERG current change (%, negative = inhibition) at 10uM [%]
COc1ccc(/C=C/C(=O)NC(=S)NNC(=O)c2c(-c3ccccc3)noc2C)cc1 | 11.4
Cc1cc(N2CCN(C)CC2)nc2ccc(NC(=S)NCc3cccs3)cc12 | -56.3
CCCCOc1ccc(/C=N/NC(=S)Nc2cccc(C)c2C)cc1 | -15.8
c1ccc2[nH]c(CSc3ncnc4c3oc3ccccc34)nc2c1 | -21.4
COc1ccc(N2CCN(C3CCCN(Cc4ccccc4OCCO)C3)CC2)cc1 (centres unmarked) | -24.1
O=C(COC(=O)C12CC3CC(CC(Cl)(C3)C1)C2)Nc1ccc2[nH]c(=O)[nH]c2c1 | 11.5
CCOC(=O)C[N+](C)(C)CCOC1CC2CCC1(C)C2(C)C.[Cl-] (centres unmarked) | 10.3
C=CCNC(=S)NNc1nc(Nc2ccccc2)nc(N2CCCCC2)n1 | 10.3
COc1ccc(-c2noc(CN3CCC(Cc4ccccc4)CC3)n2)cc1 | -8.3
O=C(NC(Cc1c[nH]c2ccccc12)C(=O)O)/C(=C\c1ccc2c(c1)OCO2)NC(=O)c1ccccc1 (centres unmarked) | -7.13
CC1(CC(=O)N/N=C/c2ccc(OCc3ccc(Cl)cc3Cl)cc2)OCCCO1 | 5.38
O=C(CCCn1c(SCC(=O)NC2CCCCC2)nc2ccccc2c1=O)NCC1CCCO1 (centres unmarked) | -61.5
O=C(NC1CCCCC1)c1cc(C2CC2)nn1-c1ccccc1 | -51.2
CC(C)(C)c1ccc(C(=O)N2CCCN(c3ccc([N+](=O)[O-])cn3)CC2)cc1 | -72.3
CC(=O)Nc1ccc(S(=O)(=O)NNC(=O)c2cccc(Cl)c2)cc1 | 8.3
COc1cc(NC(=O)C2CC(c3cccc(Br)c3)=NO2)cc(OC)c1OC (centres unmarked) | -11.6
Cc1noc(C)c1S(=O)(=O)N1CCCN(C(=O)/C=C/c2ccccc2F)CC1 | -70.9
Cn1c(N)c(C(=O)COC(=O)/C=C/c2ccc(Cl)cc2)c(=O)n(C)c1=O | -43.3
